Experimental data from PubChem BioAssay AID1159580 (chemical genetic matrix, 2015).
In all, about 5,500 compounds went through this assay and about 2,000 (36%) were called active. Not shown: some 18% with an inconclusive outcome. Cut-off read from the data, not from the text of the source: active = normalized growth mostly below about 0.91 (no sharp cut-off); inconclusive = no clear call, values can overlap the other calls; inactive = mostly above about 0.92. The list shows a part of the results.

Assay: chemical genetic growth profiling, strain panel (AID 1159580);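 note: tested at 20 µM; growth read once vehicle control cultures reached saturation at 30 °C; 1 = growth at the plate median or of vehicle wells; lower values mean less growth of the strain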
Settings: growth OD

Measured: normalized growth

CCCCOc1cc(C(=O)O)ccc1OC
inactive: S. cerevisiae deletion strains, locus YAL013W, strain DEP1, stronger effect = lower value 0.97 | S. cerevisiae deletion strains, locus YBR229C, strain ROT2, stronger effect = lower value 0.984 | S. cerevisiae deletion strains, locus YDL101C, strain DUN1, stronger effect = lower value 0.987 | S. cerevisiae deletion strains, locus YDR150W, strain NUM1, stronger effect = lower value 0.988 | S. cerevisiae deletion strains, locus YEL061C, strain CIN8, stronger effect = lower value 1.01 | S. cerevisiae deletion strains, locus YGR078C, strain PAC10, stronger effect = lower value 0.971 | S. cerevisiae deletion strains, locus YGR229C, strain SMI1, stronger effect = lower value 1 | S. cerevisiae deletion strains, locus YHR030C, strain SLT2, stronger effect = lower value 0.999 | S. cerevisiae deletion strains, locus YHR087W, strain rtc3, stronger effect = lower value 0.977 | S. cerevisiae deletion strains, locus YJR043C, strain POL32, stronger effect = lower value 0.985 | S. cerevisiae deletion strains, locus YJR075W, strain HOC1, stronger effect = lower value 0.962 | S. cerevisiae deletion strains, locus YLR039C, strain RIC1, stronger effect = lower value 1.02 | S. cerevisiae deletion strains, locus YLR058C, strain SHM2 (second series), stronger effect = lower value 0.979 | S. cerevisiae deletion strains, locus YLR085C, strain ARP6, stronger effect = lower value 1.01 | S. cerevisiae deletion strains, locus YLR262C, strain YPT6, stronger effect = lower value 1.04 | S. cerevisiae deletion strains, locus YML094W, strain GIM5, stronger effect = lower value 1 | S. cerevisiae deletion strains, locus YMR219W, strain ESC1, stronger effect = lower value 0.975 | S. cerevisiae deletion strains, locus YMR263W, strain SAP30, stronger effect = lower value 0.977 | S. cerevisiae deletion strains, locus YMR307W, strain GAS1, stronger effect = lower value 0.956 | S. cerevisiae deletion strains, locus YNL128W, strain TEP1, stronger effect = lower value 1.02 | S. cerevisiae deletion strains, locus YNL153C, strain GIM3, stronger effect = lower value 0.979 | S. cerevisiae deletion strains, locus YNL298W, strain CLA4 (second series), stronger effect = lower value 1.03 | S. cerevisiae deletion strains, locus YNL322C, strain KRE1, stronger effect = lower value 0.976 | S. cerevisiae deletion strains, locus YNR030W, strain Alg12, stronger effect = lower value 0.999 | S. cerevisiae deletion strains, locus YPL055C, strain LGE1, stronger effect = lower value 0.941 | S. cerevisiae deletion strains, locus YPL241C, strain CIN2, stronger effect = lower value 1.01 | S. cerevisiae deletion strains, locus YPR135W, strain CTF4, stronger effect = lower value 1.04 | S. cerevisiae strains, strain wild type, stronger effect = lower value 1.02
